Experimental data: PubChem BioAssay AID1402 (National Center for Advancing Translational Sciences (NCATS), 2008)
Inconclusive results are not listed. Activity calls are given as the source filed them. The call rests on the fitted dose curve; in most records, active means well fitted curve in the direction sought with a large enough effect in the signal ratio; inconclusive means small, poorly fitted or top-dose-only effect, or effect the other way, or a change in a side signal; inactive means no such curve, though single readings can be large or run the other way; the % refers to the signal ratio.

Target: Lutropin-choriogonadotropic hormone receptor (Homo sapiens) (UniProt P22888)
Assay: Counterscreen for Agonists of Thyroid Stimulating Hormone Receptor: HTRF Activity in a Luteinizing Hormone Receptor Cell Line
Excerpt: NIH Chemical Genomics Center [NCGC] NIH Molecular Libraries Screening Centers Network [MLSCN] MLSCN Grant: 1 X01 MH080680-01 PI Name: Dr. Marvin Gershengorn, NIH NCGC Assay Overview: Confirmation of Thyroid Stimulating Hormone Receptor Agonists TSH is an alpha/beta heterodimeric glycoprotein hormone secreted from the anterior pituitary gland which belongs to the glycoprotein hormone family. The actions of TSH are mediated by a seven-transmembrane receptor, which upon TSH binding couples preferentially to the G-alpha (s) protein (Gs), resulting in activation of adenylate cyclase and increase in cyclic adenosine 3', 5' monophosphate (cAMP). The TSH receptor (THSR) is mainly expressed in thyroid follicular cells and regulates their growth and function. […] In order to confirm specificity of the compounds to the TSHR, a confirmatory assay was conducted on a similar family member, the Luteinizing Hormone (LH) receptor, transfected into a HEK 293 cell line, using an orthogonal detection technology to measure cAMP stimulation: antibody-based Homogeneous Time Resolved Fluorescence (HTRF).
NCGC Assay Protocol Summary: Homogeneous Time Resolved Fluorescence (HTRF) cAMP Assay. […] Plates were measured using the Envision plate reader (PerkinElmer, Boston, MA) with excitation at 330 nm and emissions of 615 nm and 660 nm. […]

Lutropin-choriogonadotropic hormone receptor (Homo sapiens), sequence (P22888 whole entry, looked up): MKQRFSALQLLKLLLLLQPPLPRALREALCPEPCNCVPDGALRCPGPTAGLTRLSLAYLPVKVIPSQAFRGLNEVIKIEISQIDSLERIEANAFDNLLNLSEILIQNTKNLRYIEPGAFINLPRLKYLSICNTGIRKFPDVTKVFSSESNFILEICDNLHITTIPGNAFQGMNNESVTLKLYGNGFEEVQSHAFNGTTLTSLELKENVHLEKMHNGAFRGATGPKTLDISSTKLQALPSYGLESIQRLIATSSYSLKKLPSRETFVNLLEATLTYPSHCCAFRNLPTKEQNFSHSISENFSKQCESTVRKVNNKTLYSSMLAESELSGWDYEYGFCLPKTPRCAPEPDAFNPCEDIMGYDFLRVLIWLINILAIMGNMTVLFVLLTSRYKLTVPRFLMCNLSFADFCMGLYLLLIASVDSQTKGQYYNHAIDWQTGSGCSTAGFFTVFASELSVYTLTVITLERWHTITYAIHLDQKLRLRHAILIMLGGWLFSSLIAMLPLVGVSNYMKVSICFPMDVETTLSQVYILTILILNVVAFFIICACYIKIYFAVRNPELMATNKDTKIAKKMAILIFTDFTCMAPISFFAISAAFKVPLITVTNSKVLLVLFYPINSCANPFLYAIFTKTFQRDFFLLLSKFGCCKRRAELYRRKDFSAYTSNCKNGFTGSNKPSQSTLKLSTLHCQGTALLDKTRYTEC

Which outcome does the source give for `CCOC(=O)C1=C(N)Oc2c(c(=O)oc3ccccc23)C12C(=O)N(C)c1ccccc12` (configuration not stated) here?
The outcome was “inactive”.

For `C=CCN1C(=O)C2(C(C(=O)OC)=C(N)Oc3c2c(=O)oc2ccccc32)c2ccccc21` (configuration not stated), which outcome is on record?
Its outcome is “inactive”.
